Measurements published in PubChem BioAssay (Tox21).
Inconclusive results are not listed. Values without a mark were called inactive. Calls of active or inactive are those of the source. Calls come from the whole dose curve; as a rule, active = well fitted cell-killing curve with a large enough effect in the repeat runs; inconclusive = weak or mixed curves, or effect the other way; inactive = no such curve, though single readings can be large or run the other way.

Assay: qHTS assay to identify small molecule agonists of the vitamin D receptor (VDR) signaling pathway - cell viability counter screen (AID 743224)
Conditions: VDR-bla HEK293T viability, CellTiter-Glo luminescence, 16 h; series mostly up to 62.6 µM; activity change, negative = cytotoxicity: at the top concentration
Method in brief: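 Counter screen run in the same wells as the VDR-bla reporter assay: CellTiter-Glo luminescence, 30 min at room temperature, after 16 h compound treatment at 37C of cells pre-plated for 4 h.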
% is set by controls: 0 for no effect and ±100 for the full control effect.
Note: nearly all actives have a fitted effect of over 50% in size.

SMILES	outcome
NC(=S)NNC(N)=S	inactive
CC(=O)OCCOC(C)=O	inactive
c1ccc2c(c1)Cc1ccccc1-2	inactive
CCO[Si](CCC#N)(OCC)OCC	inactive
CC(C)OC(=O)COc1ccc(Cl)cc1Cl	inactive
C=CC(=O)OCCC(=O)O	inactive
CNC(=O)Oc1ccc2c(c1)[C@]1(C)CCN(C)[C@@H]1N2C	inactive
CCCCCCCCCCCC(=O)OC	inactive
CC(=O)OC1CC(C)OC(C)O1 (stereo unspecified)	inactive
CCOCC(=O)O	inactive
C=CCCCCCCCCC(=O)O	inactive

Assay: qHTS assay to identify small molecule antagonists of the vitamin D receptor (VDR) signaling pathway - cell viability counter screen (AID 743225)
Conditions: VDR-bla HEK293T viability, CellTiter-Glo luminescence, 16 h; series mostly up to 61 µM; viability change, negative = cytotoxic: at the top concentration
Method in brief: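 Cytotoxicity toward the VDR-bla HEK 293T line was scored by ATP-based CellTiter-Glo luminescence, read in the wells already used for the beta-lactamase readout after 16 h compound treatment under 3 nM 1-alpha,25-dihydroxyvitamin D3 stimulation.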

SMILES	outcome	viability change, negative = cytotoxic [%]
C=CC[N+](C)(C)CC=C	inactive	–
CC1(C)NC(=O)NC1=O	inactive	–
CN(C)c1ccc(O)c2c1C[C@H]1C[C@H]3[C@H](N(C)C)C(=O)C(C(N)=O)=C(O)[C@@]3(O)C(=O)C1=C2O	inactive	–
O=C(O)/C=C/C(=O)O	inactive	–
C=C(C)CNCC	inactive	–
C=C(C)[C@H]1CC=C(C)C(=O)C1	inactive	–
O=[N+]([O-])c1ccc2nc[nH]c2c1	inactive	–
O=C(O)c1cc2ccccc2cc1O	inactive	–
C[C@]12CCC(=O)C=C1CC[C@@H]1[C@@H]2[C@@H](O)C[C@@]2(C)[C@H]1CC[C@]2(O)C(=O)CO	inactive	–
CC(CCl)OP(=O)(OC(C)CCl)OC(C)CCl (stereo unspecified)	inactive	–
O=C(O)c1ccc(S(=O)(=O)N(Cl)Cl)cc1	inactive	–
O=C(O)CCCCCCCCC(=O)O	inactive	–
CC(C)(C)c1cc(Cc2cc(C(C)(C)C)c(O)c(C(C)(C)C)c2)cc(C(C)(C)C)c1O	inactive	–
CCCCCCCO	inactive	–
C[C@]12CC[C@@H]3c4ccc(O)cc4CC[C@H]3[C@@H]1C[C@@H](O)[C@@H]2O	–	3.95
